Screens as filed in PubChem.
Rows were chosen to be rich in hits. Some 2.6% of all compounds tested hit in one or more screens of this group.
SmPrx2 inh: inhibitors of Schistosoma mansoni peroxiredoxin 2; S. mansoni Prx2 activity coupled to TGR/GSH (TGR is thioredoxin glutathione reductase), NADPH fluorescence loss, qHTS; Potency, µM; actives 0.07% (n = 65,000); AID 448
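Coupled assay in which S. mansoni TGR passes NADPH reducing equivalents via glutathione to Prx2, which reduces H2O2. Compounds were preincubated 15 min at room temperature with 25 nM TGR/50 nM Prx2 mix. Kinetic NADPH fluorescence loss (ex 365/em 450 nm) was monitored.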
AmpC nodet inh: blocks E. coli AmpC beta-lactamase in absence of detergent; P00811; AmpC nitrocefin hydrolysis, absorbance 480 nm, no detergent; Potency, µM (doses to about 28.7 µM), for the others: top-dose activity change, negative = inhibition; actives 1.8% (n = 71,000); AID 585; further: % of control where 0% means no effect
Target sequence (P00811 whole entry, looked up): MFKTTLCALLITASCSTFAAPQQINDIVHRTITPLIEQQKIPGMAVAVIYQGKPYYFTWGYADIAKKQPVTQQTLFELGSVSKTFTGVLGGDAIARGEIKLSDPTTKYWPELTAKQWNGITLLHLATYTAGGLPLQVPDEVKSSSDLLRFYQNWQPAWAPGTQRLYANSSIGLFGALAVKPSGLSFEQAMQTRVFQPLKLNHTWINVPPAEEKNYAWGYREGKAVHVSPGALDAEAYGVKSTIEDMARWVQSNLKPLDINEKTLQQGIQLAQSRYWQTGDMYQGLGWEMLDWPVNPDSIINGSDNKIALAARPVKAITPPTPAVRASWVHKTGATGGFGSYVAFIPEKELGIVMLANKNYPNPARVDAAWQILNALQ
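AmpC in 20 mM phosphate buffer pH 7.0 was preincubated 15 min at room temperature with compounds. Nitrocefin (800 uM stock) was then added and hydrolysis followed at 480 nm every 20 s for 4 min.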
AmpC inh det: blocks E. coli AmpC beta-lactamase in presence of detergent | actives 0.09% (n = 71,000) | P00811 | purified AmpC, nitrocefin hydrolysis with detergent | AID 584 | Potency, µM (series often up to 28.7 µM), for the others: top-dose activity change, negative = inhibition; active means well fitted curve in the direction sought with a large enough effect; inconclusive means small, poorly fitted or top-dose-only effect; further: on the % scale 0 is the no-effect control and ±100 the full control effect
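E. coli AmpC (5.3 nM) in 20 mM phosphate pH 7.0 with 0.01% Triton X-100, preincubated 15 min RT with compound; nitrocefin (2 uL of 800 uM stock) hydrolysis followed by 480 nm absorbance every 20 s over 4 min.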
Anthrax LT inh: inhibitors of anthrax lethal toxin internalization | Cells, anthrax lethal toxin internalization, FRET ratio (460/530) | actives 0.67% (n = 70,000) | Potency, µM (series often up to 40 µM), for the others: top-dose activity change, negative = inhibition, actives largely listed as inhibitors | AID 912; further: on the % scale 0 is the no-effect control and ±100 the full control effect; nearly all actives have a fitted effect of over 50% in size
Numbers without * were called inactive; u = inconclusive; x = not tested or not shown; [ ] = another dose, or the depositor's remark. Unless noted, the call rests on the fitted dose curve. Potency means the concentration at half of the fitted maximal effect.

SMILES	SmPrx2 inh	AmpC nodet inh	AmpC inh det	Anthrax LT inh
O=C(Nc1nc(-c2cccs2)cs1)c1ccc(Cl)s1	>57	u	12%	10µM*
CCn1c(=O)c2cc(C(=O)Nc3cc(C)on3)sc2c2ccccc21	>57	4µM*[single pt active]	15%	-8%
NC(=O)[C@@H]1CCCN1Cc1ccc2c(c1)OCO2	>11	1%[5.75 µM]	-4%[5.75 µM]	-1%[8 µM]
C[C@H](CN(C)C)C(C#N)(c1ccccc1)c1ccccc1	>57	15%[5.75 µM]	-2%[5.75 µM]	0%[8 µM]
Cc1cccc(N2CCN(C(=O)C3CCN(c4nnc(-n5cccc5)s4)CC3)CC2C)c1 (configuration not stated)	>57	105%	5%	7.9µM*
COc1ccc(N(CC(=O)N2CCc3ccccc3C2)S(=O)(=O)c2c(C)[nH]c(=O)[nH]c2=O)cc1	>57	4µM*[single pt active]	11%	14%
CC(Sc1nc(-c2ccccc2)cc(C(F)(F)F)n1)C(=O)N1CCCC1 (configuration not stated)	>57	4µM*[single pt active]	14%	-2%
O=S(=O)(Nc1cccnc1)c1cccc2cccnc12	>57	-10%	11%	3%
CCCc1ccc(OCc2ccc(C(=O)N3CCN(c4ccccn4)CC3)o2)c(OC)c1	>57	125%	-5%	13µM*
CCOC(=O)CC(SP(=S)(OC)OC)C(=O)OCC (configuration not stated)	x	u	6.3µM*	u
CCOC(=O)C1=C(CS(=O)(=O)c2ccc(F)c(C)c2)NC(=O)NC1c1ccc(O)c(O)c1 (configuration not stated)	>57	4µM*[single pt active]	10%	-8%
N#C[C@H]1CN[C@H](N)N[C@@H]1N	>57	-1%[5.75 µM]	5%[5.75 µM]	-2%[8 µM]
CC(O)Cc1nsc(NC(=O)c2cccs2)n1 (configuration not stated)	>57	4µM*[single pt active]	13%	-8%
CO[C@@H]([CH2][Hg])CN1C(=O)c2ccccc2S1(=O)=O.Cn1c(=O)c2nc[nH]c2n(C)c1=O	1.3*	-15%[5.75 µM]	-3%[5.75 µM]	u
CCCCN(CC)CCNc1c(NC2CCN(C(=O)OCC)CC2)c(=O)c1=O	>57	4µM*[single pt active]	14%	-16%
CC1CC(C)CN(S(=O)(=O)c2ccc(C(=O)Nc3nnc(-c4cccs4)o3)cc2)C1 (configuration not stated)	>57	-9%	8%	17%
O=C1c2ccccc2S(=O)(=O)N1CC(O)COc1ccc(Br)cc1 (configuration not stated)	x	13%	6%	-25%
Cc1cc(O)c(C(C)(C)C)cc1Sc1cc(C(C)(C)C)c(O)cc1C	x	13µM*	6%	u
CCOC(=O)N1CCC(Nc2c(OCC)c(=O)c2=O)CC1	>57	4µM*[single pt active]	12%	-7%
CC(C)CO[C@H](c1ccc2c(c1)OCO2)[C@H](C)Br	>57	8%[5.75 µM]	-4%[5.75 µM]	-6%[8 µM]
COc1cc2c(cc1OC)-c1nnc(-c3cccs3)n1C(C)(C)C2	>57	4µM*[single pt active]	10%	-7%
CCOC(=O)C1CCCN(C(=O)c2ccc(CS(=O)(=O)Cc3ccccc3C)o2)C1 (configuration not stated)	>57	53%	-2%	u
CCCCCCC/C=C/C1=CC2(C)CC1(C)C(CCCCCCC)CC2=O (configuration not stated)	x	x	x	-11%[8 µM]
O=C(Nc1nc(-c2cccs2)cs1)c1ccc(S(=O)(=O)N2CCCC2)cc1	>57	13µM*	2%	u
c1nc(N2CC2)c2cnn([C@@H]3CCCCO3)c2n1	>57	7%[5.75 µM]	-2%[5.75 µM]	-16%[8 µM]
SMILES	SmPrx2 inh	AmpC nodet inh	AmpC inh det	Anthrax LT inh
COc1ccc(CCNC(=O)C2(C)CCC(=O)N2CCC(C)C)cc1OC (configuration not stated)	>57	4µM*[single pt active]	18%	-21%
Cc1ccc(S(=O)(=O)Cc2ccc(C(=O)N3CCCCCC3)o2)cc1	>57	49%	15%	-8%
O=C(N[C@@H](Cc1ccccc1)C(=O)CCl)OCc1ccccc1	>57	-2%	-5%	16µM*
CC1CCCCN1CCn1cnc2c([nH]c3ccccc32)c1=O (configuration not stated)	>57	4µM*[single pt active]	13%	1%
O=C1[C@@H]2C=CC=CC2=NC(=S)N1CCN1CCC(=C(c2ccc(F)cc2)c2ccc(F)cc2)CC1	>57	6.3µM*	-4%	16%
CCCCCCCCCCCCOCC1CO1 (configuration not stated)	x	-5%	13%	-3%
CCOC(=O)C1CCCN(C(=O)c2ccc(CS(=O)(=O)c3ccc(C)cc3)o2)C1 (configuration not stated)	>57	2.5µM*[single pt active]	11%	-8%
CCC1CCCCN1S(=O)(=O)c1ccc(C(=O)Nc2nnc(-c3cccs3)o2)cc1 (configuration not stated)	>57	13µM*	-8%	u
COc1ccc(-c2nc(CS(=O)CC(=O)NCc3ccco3)c(C)o2)cc1 (configuration not stated)	>57	4µM*[single pt active]	10%	5%
CN(C)c1ccnc(SCc2ccccc2Cl)c1C#N	>57	-2%	-3%	7.9µM*
CCOC(=O)N1CCC(NC(=O)Cn2nc(Cc3ccncc3)c3ccccc3c2=O)CC1	>57	4µM*[single pt active]	14%	-10%
NNS(=O)(=O)c1cc(C(=O)O)cc(C(=O)O)c1	>57	2%[5.75 µM]	-1%[5.75 µM]	2%[8 µM]
COc1ccc(OC)c(C2CC(=O)N3CN(c4ccccc4F)CSC3=C2C#N)c1 (configuration not stated)	>57	4µM*[single pt active]	12%	-7%
CCOC(C)(C)C	x	-10%	8%	2%
CN(C)c1nc(N2CCCCC2)nc(N2CCCCC2)n1	>57	4µM*[single pt active]	14%	-18%
CC(=O)OC(C)(C)N=Nc1ccc(Br)cc1	>57	7%[5.75 µM]	8%[5.75 µM]	1%[8 µM]
CC(C)CCOc1cccc(C2c3c(oc4ccccc4c3=O)C(=O)N2CCCN2CCOCC2)c1 (configuration not stated)	>57	115%	15%	-20%
CCOC(=O)OCC	x	-5%	6%	-1%
CCOC(=O)N1CCC(NC(=O)Cn2nc(-c3ccccc3)ccc2=O)CC1	>57	112%	-6%	u
CCCCN(CC)CCNc1c(N2CCN(C(=O)OCC)CC2)c(=O)c1=O	>57	-6%	-6%	5%
CS(=O)(=O)N1CCc2cc(-c3csc(NC(=O)Cc4cccs4)n3)ccc21	>57	u	1%	13µM*
COc1ccc(OC)c(C2CC(=O)N3CN(c4cccc(Cl)c4C)CSC3=C2C#N)c1 (configuration not stated)	>57	4µM*[single pt active]	12%	u
CN(C)CCCO[C@H]1[C@@H]2OC(C)(C)O[C@@H]2O[C@@H]1[C@H](O)CO	>57	-7%[12.8 µM]	-1%[12.8 µM]	-2%[3.58 µM]
CCOC(=O)N1CCC(NC(=O)c2ccc3c(c2)N(C)CCS3)CC1	>57	48%	0%	u
CC(C)(C)c1cc(O)c(C(C)(C)C)cc1O	>57	-6%	-1%	u
Cc1cccc(NS(=O)(=O)c2cc(C(=O)OCC(=O)Nc3cc(C)on3)ccc2C)c1	>57	u	0%	-24%
CCn1c(SCC(=O)c2cc(OC)ccc2OC)nnc1-c1ccncc1	>57	31%	-4%	x
C[C@H]1CC[C@@]2(NC1)O[C@@H]1C[C@@H]3[C@@H]4CC=C5C[C@@H](O)CC[C@]5(C)[C@@H]4CC[C@]3(C)[C@H]1[C@@H]2C	>57	-17%[5.75 µM]	-1%[5.75 µM]	11%[8 µM]
